The nature of experiment [1]: qHTS drug screen for cell cycle checkpoint inhibitors in PARPi-resistant BRCA-mutant ovarian cancer cell lines. (AID 1963452; calls by dose curve). The settings on record: PEO1/OlaR viability, CellTiter-Glo luminescence, 96 h, stronger effect = lower value. The method in brief:
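PEO1, PEO4 and PEO1/OlaR ovarian cancer cells, 600 per well, exposed 96 h at 37C to a dilution series. Viability read by CellTiter-Glo luminescence, normalized to DMSO and empty wells; activity summarized as Z-AUC.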

The next experiment concerns 3D7. Nature of the experiment: qHTS profiling for inhibitors of Plasmodium falciparum proliferation (AID 504749).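 For activity, negative = inhibition: 0% = DMSO vehicle and full inhibition = artemisinin control.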 Note: nearly all actives have a fitted effect of over 60% in size. Note: potency is the fitted concentration of half-maximal effect. The settings on record: P. falciparum in erythrocytes, SYBR Green DNA, 72 h; series mostly up to 28.7 µM. In short, it runs like this: (§1)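 Readout was DNA-dye fluorescence from lysed cultures, ex 485/em 535 nm. Parasitized red cells had grown 72 h with compound; data scaled between 0.29 uM artemisinin and DMSO wells and corrected using vehicle-only plates.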

The subject of the next experiment is AA1029. The experiment is described as above. To be noted: P. falciparum in erythrocytes, SYBR Green DNA, 72 h; series mostly up to 28.7 µM. In short, it runs like this:
as §1

The test system of another experiment is AS120. The experiment is described as above. The settings on record: P. falciparum in erythrocytes, SYBR Green DNA, 72 h; series mostly up to 28.7 µM. In short, it runs like this: as §1
For another experiment, the system named is ATS95. The description is as above. To be noted: P. falciparum in erythrocytes, SYBR Green DNA, 72 h; series mostly up to 28.7 µM. In short, it runs like this:
as §1

Another experiment concerns CP192. The description is as above. The settings on record: P. falciparum in erythrocytes, SYBR Green DNA, 72 h; series mostly up to 28.7 µM. The method in brief: as §1
Another experiment relates to CP201. The experiment is described as above. To be noted: P. falciparum in erythrocytes, SYBR Green DNA, 72 h; series mostly up to 28.7 µM. The method in brief:
as §1

For another experiment, the system named is CP211. The experiment is described as above. To be noted: P. falciparum in erythrocytes, SYBR Green DNA, 72 h; series mostly up to 28.7 µM. In short, it runs like this: as §1
Another experiment concerns CP215. The description is as above. To be noted: P. falciparum in erythrocytes, SYBR Green DNA, 72 h; series mostly up to 28.7 µM. In short, it runs like this: as §1
In another experiment the test system is CP237. The experiment is described as above. The settings on record: P. falciparum in erythrocytes, SYBR Green DNA, 72 h; series mostly up to 28.7 µM. In short, it runs like this:
as §1

Experiment [2] in a line: qHTS for identification of novel therapeutic agents for treatment of microphthalmiaassociated transcription factor (MiT) renal cell carcinoma (RCC) (AID 1963991). The settings on record: CellTiter-Glo, 48 h, stronger effect = lower value. The method in brief: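 Viability of three TFE3-fusion renal carcinoma lines measured by CellTiter-Glo after 48 h treatment with each of 1912 compounds at 11 concentrations. Responses scaled between DMSO (100%) and empty wells (0%) before curve fitting.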

Experiment [3] can be described thus: qHTS profiling for inhibitors of Plasmodium falciparum proliferation (AID 504749).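 For activity, negative = inhibition: 0% = DMSO vehicle and full inhibition = artemisinin control.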 For all read-outs here: nearly all actives have a fitted effect of over 60% in size. Note: potency is the fitted concentration of half-maximal effect. The settings on record: P. falciparum in erythrocytes, SYBR Green DNA, 72 h; for activity, negative = inhibition: at 28.7 µM (top of the series). The method in brief: as §1
For the next experiment, the system named is 7G8. The description is as above. The settings on record: P. falciparum in erythrocytes, SYBR Green DNA, 72 h; series mostly up to 28.7 µM. In short, it runs like this:
as §1

The subject of the next experiment is ATS189. The description is as above. To be noted: P. falciparum in erythrocytes, SYBR Green DNA, 72 h; series mostly up to 28.7 µM. The method in brief:
as §1

The next experiment concerns C2A. The description is as above. To be noted: P. falciparum in erythrocytes, SYBR Green DNA, 72 h; series mostly up to 28.7 µM. The method in brief: as §1
The test system of a further experiment is CP191. The description is as above. To be noted: P. falciparum in erythrocytes, SYBR Green DNA, 72 h; series mostly up to 28.7 µM. In short, it runs like this:
as §1

A further experiment has as its system CP194. The experiment is described as above. The settings on record: P. falciparum in erythrocytes, SYBR Green DNA, 72 h; series mostly up to 28.7 µM. In short, it runs like this: as §1
The next experiment has as its system CP217. The description is as above. The settings on record: P. falciparum in erythrocytes, SYBR Green DNA, 72 h; series mostly up to 28.7 µM. In short, it runs like this:
as §1

The mark [4] stands for this setting: measured here: PEO1 parental Z-AUC.
Setting [5] is: TFE3-RCC UOK109 viability, measured here: UOK109 Z-AUC.
Setting [6] is: TFE3-RCC viability, measured here: UOK124 Z-AUC.
The mark [7] stands for this setting: TFE3-RCC viability, measured here: UOK145 Z-AUC.

SMILES strings stand for the structures. Results filed as inconclusive are left out. The source made the active and inactive calls. Unless noted, calls come from the whole dose curve; as a rule, active = well fitted inhibition curve with a large enough effect; inconclusive = small, poorly fitted or top-dose-only effect; inactive = flat fitted curve, though single readings scatter.

Take `Cn1cnc([N+](=O)[O-])c1Sc1ncnc2nc[nH]c12`: the Z-AUC was -0.621 (inactive) in [1], -1.27 in [1] (setting [4]) and -1.41 in experiment [1] (measured here: PEO4 Z-AUC). In addition, the Potency result in the experiment with 3D7, in the experiment with AA1029, in the experiment with AS120, in the experiment on ATS95, in the experiment on CP192 and with CP211 was “inactive” in each case. Further, the Potency entry in the experiment on CP215 and with CP237 was “inactive” in each case. The compound was called inactive in the experiment on CP201.

Regarding `O=C(O)COCCN1CCN(C(c2ccccc2)c2ccc(Cl)cc2)CC1` (stereo not given), the z-score in experiment [2] (setting [5]) was 0.871; in experiment [2] (setting [6]), 0.439; in [2] (setting [7]), 0.674.

Consider `COc1ccccc1-c1cccc(-c2c(O)c3cc(C#N)c(Cl)cc3[nH]c2=O)c1`, for which the figures for the z-score in experiment [2] (setting [5]), in experiment [2] (setting [6]) and in experiment [2] (setting [7]) were 1.05, -0.0424 and 0.756, respectively.

`Cc1ccccc1C(C(=O)NC1CCCC1)N(C(=O)Cn1cnc2ccccc21)c1cccc(F)c1` (stereo not given): the z-score in [2] (setting [5]) worked out at 0.51; in experiment [2] (setting [6]) it was 0.839; in experiment [2] (setting [7]) it was 0.533.

Regarding `CN1CCN(CCCN2c3ccccc3Sc3ccc(C(F)(F)F)cc32)CC1`, the Z-AUC is 0.668 (inactive) in experiment [1], 0.224 in [1] (setting [4]) and 0.215 in experiment [1] (measured here: PEO4 Z-AUC). Also, the Potency was 2.24 µM (active) in [3] (parasite line A); 2 µM (active) in experiment [3] (parasite line B); 7.94 µM (active) in the experiment with 7G8; 3.16 µM (active) in the experiment with AA1029; 3.16 µM (active) in the experiment with AS120; 3.98 µM (active) in the experiment on ATS189. The Potency in the experiment on ATS95 is 12.6 µM (active); in the experiment with C2A, 7.94 µM (active); in the experiment on CP191 it was 10 µM (active); in the experiment on CP237 it was 12.6 µM (active). Also, in the experiment with CP201, the outcome was inactive.

Take `CCOC(=O)C1=C[C@@]2(CC)CCCN3CCc4c(n1c1ccccc41)[C@H]32`: the Potency in the experiment on CP192 was 13.5 µM (active); with CP194 it was 13.5 µM (active); in the experiment with CP211 it was 13.5 µM (active); in the experiment with CP215 it was 10.7 µM (active).

For `Cc1cc2c(C(C)C)c(O)c(O)c(C=O)c2c(O)c1-c1c(C)cc2c(C(C)C)c(O)c(O)c(C=O)c2c1O`, the Z-AUC in [1] is 1.05 (inactive); in experiment [1] (setting [4]), 0.604; in experiment [1] (measured here: PEO4 Z-AUC), 0.413. In addition, the Potency is 8.91 µM (active) in the experiment with 7G8, 8.91 µM (active) with AS120 and 10 µM (active) in the experiment on CP237.

Turning to `O=C(C=Cc1ccc(/C=C/C(=O)Nc2ccc(C3=NCCN3)cc2)cc1)Nc1ccc(C2=NCCN2)cc1`, the z-score in [2] (setting [5]) was 0.251; in experiment [2] (setting [6]), 0.767; in experiment [2] (setting [7]), 0.309.

In the case of `OC(CN1CCC(Cc2ccc(F)cc2)CC1)c1ccc(Cl)cc1` (stereo not given), the z-score in experiment [2] (setting [5]) is 0.0108; in experiment [2] (setting [6]), 0.291; in experiment [2] (setting [7]), 0.245. For the same compound, the activity, negative = inhibition in experiment [3] (parasite line A) was -26.6% (inactive). The Potency was 0.891 µM (active) in [3] (parasite line B); 5.01 µM (active) with 3D7; 0.316 µM (active) with 7G8; 1.41 µM (active) with AA1029; 1.26 µM (active) in the experiment on AS120; 1.41 µM (active) with ATS189. The results for the Potency in the experiment with ATS95 and in the experiment on CP237 were 1.58 µM (active) and 2.51 µM (active), respectively. Further, the Potency result with C2A, with CP191 and in the experiment on CP211 was “inactive” each time. Further, in the experiment on CP201, the call was inactive.

As for `CC(C)(C)OC(=O)CN(Cc1ccc(Cl)cc1)Cc1ccc([N+](=O)[O-])s1`, the z-score in [2] (setting [5]) is 0.406; in experiment [2] (setting [6]), 0.354; in experiment [2] (setting [7]), 0.158.

`CCOC(=O)N1CCC(=C2c3ccc(Cl)cc3CCc3cccnc32)CC1`: in [3] (parasite line B), the activity, negative = inhibition is -13.3% (inactive). The Potency in experiment [3] (parasite line A) is 12.6 µM (active); in the experiment on 7G8 it was 2.24 µM (active); with AS120, 1.78 µM (active); with CP217, 3.98 µM (active); in the experiment with CP237, 8.91 µM (active). The Potency entry with ATS189 and in the experiment with C2A was “inactive” each time.

Regarding `CCOC(=O)C1=C[C@]2(CC)CCCN3CCc4c(n1c1ccccc41)[C@@H]32`, the Potency is 5.01 µM (active) in the experiment with 7G8; 10 µM (active) with AA1029; 8.91 µM (active) with AS120; 12.6 µM (active) in the experiment on ATS95; 11.2 µM (active) in the experiment with CP217.

(Values after PubChem BioAssay (NCATS).)
